ChEMBL document CHEMBL4513135, “CO-ADD screening of IQOG CSIS (Spain) compounds”
Measured potencies and affinities stand elsewhere.

These molecules were tested on Staphylococcus aureus. Conditions: Concentration 32 ug.mL-1; ASSAY_TEST Inhibition of Bacterial Growth; detection method Absorption (OD600); MEDIA CAMHB; plate type 384well; NBS; CORNING #3640; time 18 hr.

Compound	Inhibition
CC(=O)Oc1ccc(C=C2N=C(c3ccccc3)OC2=O)c(OC(C)=O)c1	7.39%
CNN=C1N=C(SCc2ccccc2)SC1=O	8.05%
C#CCN(C)c1nc(NCCC2CCN(Cc3ccccc3)CC2)c(C#N)cc1C#N.Cl	16.92%
C#CCN(C)Cc1cc2cc(OCc3ccccc3)ccc2n1C.O=C(O)C(=O)O	41.66%
CCOC(=O)c1cc2cc(OC)ccc2n1C	-7.5%
C#CCNc1nc(OC)c(C#N)c(-c2ccccc2)c1C#N	49.28%
O=Cc1ccc(OCCO[N+](=O)[O-])cc1	6.78%
Cn1ccnc1C1C(C#N)=C(N)Oc2c1ccc1cccnc21 (stereo not given)	12.96%
O=C1SC(SCc2ccccc2)=NC1=Cc1ccccc1	6.82%
CN1C/C(=C\Br)n2c1c(C#N)cc(C#N)c2=O	16.92%
c1ccc(CNc2ncnc3c2cnn3-c2ccccc2)cc1	7.54%
COc1ccc2c(ccn2C)c1	6.16%
COc1ccccc1C1C(C#N)=C(N)Oc2ccc3ccccc3c21 (stereo not given)	38.4%
C=C1CN(C)c2c(C#N)c(-c3ccccc3)c(C#N)c(=N)n21	11.22%
Nc1c2c(nc3c1C(c1ccccc1)c1ccc4ccccc4c1O3)CCCC2 (stereo not given)	23.6%
O=C(Cc1c[nH]c2ccccc12)NNCc1ccccc1	-6.19%
CC(=O)Oc1ccc(C=C2N=C(c3ccccc3)OC2=O)cc1	10.97%
N#CC1=C(N)Oc2ccc3ccccc3c2C1c1ccccc1[N+](=O)[O-] (stereo not given)	40.78%
N#Cc1cc2c(N)c3c(nc2nc1N1CCCCC1)CCCC3	29.29%
COC1=C(C#N)CC(C)C(=O)N1 (stereo not given)	16.96%

Compound	Inhibition
N#Cc1c(N)nc(NC2CCN(Cc3ccccc3)CC2)c(C#N)c1-c1ccccc1	33.89%
C/C(=N\NC(=O)c1cc2ccccc2n1Cc1ccccc1)C1CC1	7.87%
Cc1ccc(C2c3c(Cl)nnnc3Oc3ccc4ccccc4c32)cc1 (stereo not given)	36.97%
N#Cc1cccnc1N	27.07%
Cc1ccccc1-c1c(C=N)c(N)nc2c1S(=O)(=O)OC2(C)C	11.29%
O=C(NNCc1c[nH]c2ccccc12)c1cccc2ccccc12	-2.49%
CCOC(=O)C1=C(C)Nc2nc3c(c(N)c2C1c1cccc(OC)c1)CCCC3 (stereo not given)	17.18%
CCC(CC)NNC(=O)c1c[nH]c2ccccc12.Cl	4.35%
C=C1CNc2c(C#N)c(-c3ccccc3)c(C#N)c(=N)n21	17.65%
N#Cc1c(N)nc(O)c(C#N)c1-c1ccccc1	4.47%
C#CCN(C)c1nc(OC)c(C#N)c(-c2ccccc2)c1C#N	44.46%
CCOc1nc(N)c(C#N)cc1C#N.Cl	-3.52%
O=C1NC(=O)C(=Cc2ccccc2)N1	16.19%
O=C(N/N=C/c1c[nH]c2ccccc12)c1ccco1	13.11%
C#CCN(C)Cc1cc2cc(OCCCC3CCN(C(=O)OC(C)(C)C)CC3)ccc2n1C	10.44%
O=C(O)C(=Cc1ccccc1)NC(=O)c1ccccc1	14.72%
C#CCN(C)c1nc(NCCCCC2CCN(Cc3ccccc3)CC2)c(C#N)cc1C#N	0.89%
CC(=O)NC(=Cc1ccccc1)C(=O)O	13.69%
COc1ccc(-c2cc(-c3cc4ccc(OC)cc4nc3Cl)cc(=O)[nH]2)cc1	18.65%
CNC(=O)c1cc2cc(OCc3ccccc3)ccc2n1C	23.23%

What follows are molecules tested on Escherichia coli. Conditions: Concentration 32 ug.mL-1; ASSAY_TEST Inhibition of Bacterial Growth; detection method Absorption (OD600); MEDIA CAMHB; plate type 384well; NBS; CORNING #3640; time 18 hr.

Compound	Inhibition
CC(=O)Oc1ccc(C=C2N=C(c3ccccc3)OC2=O)c(OC(C)=O)c1	7.35%
CNN=C1N=C(SCc2ccccc2)SC1=O	4.4%
C#CCN(C)c1nc(NCCC2CCN(Cc3ccccc3)CC2)c(C#N)cc1C#N.Cl	-3.04%
C#CCN(C)Cc1cc2cc(OCc3ccccc3)ccc2n1C.O=C(O)C(=O)O	-11.51%
CCOC(=O)c1cc2cc(OC)ccc2n1C	-9.48%
C#CCNc1nc(OC)c(C#N)c(-c2ccccc2)c1C#N	-4%
O=Cc1ccc(OCCO[N+](=O)[O-])cc1	18.31%
Cn1ccnc1C1C(C#N)=C(N)Oc2c1ccc1cccnc21 (stereo not given)	-14.85%
O=C1SC(SCc2ccccc2)=NC1=Cc1ccccc1	1.82%
CN1C/C(=C\Br)n2c1c(C#N)cc(C#N)c2=O	-11.76%
c1ccc(CNc2ncnc3c2cnn3-c2ccccc2)cc1	6.64%
COc1ccc2c(ccn2C)c1	8.07%
COc1ccccc1C1C(C#N)=C(N)Oc2ccc3ccccc3c21 (stereo not given)	-7.08%
C=C1CN(C)c2c(C#N)c(-c3ccccc3)c(C#N)c(=N)n21	-20.05%
Nc1c2c(nc3c1C(c1ccccc1)c1ccc4ccccc4c1O3)CCCC2 (stereo not given)	-5.04%
O=C(Cc1c[nH]c2ccccc12)NNCc1ccccc1	-10.21%
CC(=O)Oc1ccc(C=C2N=C(c3ccccc3)OC2=O)cc1	17.49%
N#CC1=C(N)Oc2ccc3ccccc3c2C1c1ccccc1[N+](=O)[O-] (stereo not given)	-6.45%
N#Cc1cc2c(N)c3c(nc2nc1N1CCCCC1)CCCC3	3.13%
COC1=C(C#N)CC(C)C(=O)N1 (stereo not given)	-13.94%

Compound	Inhibition
N#Cc1c(N)nc(NC2CCN(Cc3ccccc3)CC2)c(C#N)c1-c1ccccc1	-2.79%
C/C(=N\NC(=O)c1cc2ccccc2n1Cc1ccccc1)C1CC1	7.24%
Cc1ccc(C2c3c(Cl)nnnc3Oc3ccc4ccccc4c32)cc1 (stereo not given)	16.16%
N#Cc1cccnc1N	-3.89%
Cc1ccccc1-c1c(C=N)c(N)nc2c1S(=O)(=O)OC2(C)C	8.66%
O=C(NNCc1c[nH]c2ccccc12)c1cccc2ccccc12	3.58%
CCOC(=O)C1=C(C)Nc2nc3c(c(N)c2C1c1cccc(OC)c1)CCCC3 (stereo not given)	-19.26%
CCC(CC)NNC(=O)c1c[nH]c2ccccc12.Cl	0.83%
C=C1CNc2c(C#N)c(-c3ccccc3)c(C#N)c(=N)n21	-9.94%
N#Cc1c(N)nc(O)c(C#N)c1-c1ccccc1	-25.59%
C#CCN(C)c1nc(OC)c(C#N)c(-c2ccccc2)c1C#N	-5.76%
CCOc1nc(N)c(C#N)cc1C#N.Cl	-30.21%
O=C1NC(=O)C(=Cc2ccccc2)N1	11.12%
O=C(N/N=C/c1c[nH]c2ccccc12)c1ccco1	12.98%
C#CCN(C)Cc1cc2cc(OCCCC3CCN(C(=O)OC(C)(C)C)CC3)ccc2n1C	14.28%
O=C(O)C(=Cc1ccccc1)NC(=O)c1ccccc1	9.37%
C#CCN(C)c1nc(NCCCCC2CCN(Cc3ccccc3)CC2)c(C#N)cc1C#N	-7.65%
CC(=O)NC(=Cc1ccccc1)C(=O)O	10.22%
COc1ccc(-c2cc(-c3cc4ccc(OC)cc4nc3Cl)cc(=O)[nH]2)cc1	-13.67%
CNC(=O)c1cc2cc(OCc3ccccc3)ccc2n1C	-13.67%
